Compound activity: PubChem, several laboratories
V-ATPase pH = regulators of yeast V-ATPase proton pumping, primary screen, pHLuorin cytosolic pH fluorescence; S. cerevisiae; response, % at 10 µM; 350,000 tested, 0.37% active; in the data active = response mostly above about 7.3%, no sharp cut-off; inactive = mostly below about 5.4%; note: actives read high
NPR1 activator = GC-A stimulated cGMP production enhancers – HEK293 GC-A cells, cGMP TR-FRET, EC30 ANP, primary screen; Atrial natriuretic peptide receptor 1 (Homo sapiens), P16066; 0% at EC30 ANP, 100% saturating ANP; activation, % at 10 µM; 370,000 tested, 0.14% active; in the data active = activation above about 40%
Target sequence (P16066 whole entry, looked up): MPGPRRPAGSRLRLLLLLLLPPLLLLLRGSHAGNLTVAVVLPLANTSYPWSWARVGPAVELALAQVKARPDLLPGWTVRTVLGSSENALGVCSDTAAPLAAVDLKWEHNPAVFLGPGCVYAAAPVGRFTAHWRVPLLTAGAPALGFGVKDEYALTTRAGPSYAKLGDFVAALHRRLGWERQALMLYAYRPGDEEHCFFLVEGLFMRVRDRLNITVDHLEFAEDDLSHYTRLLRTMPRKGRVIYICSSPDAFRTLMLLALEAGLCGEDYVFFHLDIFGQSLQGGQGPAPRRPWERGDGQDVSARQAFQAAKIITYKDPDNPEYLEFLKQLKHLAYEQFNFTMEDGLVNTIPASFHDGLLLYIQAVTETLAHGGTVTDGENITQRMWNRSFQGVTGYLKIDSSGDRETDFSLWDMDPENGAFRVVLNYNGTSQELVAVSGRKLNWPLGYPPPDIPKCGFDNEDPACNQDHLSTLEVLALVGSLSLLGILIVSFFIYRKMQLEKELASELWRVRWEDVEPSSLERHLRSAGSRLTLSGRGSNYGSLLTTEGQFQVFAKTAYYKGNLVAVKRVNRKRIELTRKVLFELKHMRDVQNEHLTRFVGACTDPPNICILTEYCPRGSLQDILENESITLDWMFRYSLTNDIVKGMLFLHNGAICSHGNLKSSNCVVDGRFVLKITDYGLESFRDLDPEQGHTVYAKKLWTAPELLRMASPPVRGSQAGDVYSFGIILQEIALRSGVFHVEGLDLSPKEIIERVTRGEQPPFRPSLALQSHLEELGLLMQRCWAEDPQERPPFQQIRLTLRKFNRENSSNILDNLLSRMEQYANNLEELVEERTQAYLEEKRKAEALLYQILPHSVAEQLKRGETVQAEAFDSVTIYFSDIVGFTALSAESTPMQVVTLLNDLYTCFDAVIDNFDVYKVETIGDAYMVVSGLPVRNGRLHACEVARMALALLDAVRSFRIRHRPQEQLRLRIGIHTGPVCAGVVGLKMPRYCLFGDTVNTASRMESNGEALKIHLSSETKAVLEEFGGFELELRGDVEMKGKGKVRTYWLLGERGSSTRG
Rev-erbA mod = modulators of Rev-erb alpha DNA binding, primary screen, biochemical, FITC-DNA, fluorescence polarization, uHTS; Nuclear receptor subfamily 1 group D member 1 (Homo sapiens), P20393; Rev-erbα–FITC-DNA binding, 90 min; activity, % at 10 µM; 370,000 tested, 0.79% active;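 active = activity above about 14%, limit read from the data; passing the limit was not always enough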;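 note: 0% = DMSO wells with 35 nM protein and 100% = DMSO wells with 750 nM protein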
PG9 binder = binders of HIV-1 gp120 antibody PG9, primary screen, biochemical, TR-FRET | inhibition, % at 6.7 µM | TR-FRET gp120-PG9 antibody binding | 360,000 tested, 0.43% active; in the data active = inhibition above about 8.5%
NPR2 activator = human GC-B receptor activators, primary screen, HEK293 GC-B cells, cGMP TR-FRET, EC30 CNP | Atrial natriuretic peptide receptor 2 (Homo sapiens), P20594 | 0% at EC30 CNP, 100% saturating CNP | activation, % at 10 µM | 370,000 tested, 0.11% active | AID 1920062, 2024;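 active = activation at 10 µM reaching about 35% in either raw or pattern-adjusted values, limit read from the data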
VATPase regulator = yeast V-ATPase proton pumping modulators, confirmation, S. cerevisiae, pH-sensitive GFP, second cherry-pick | shares compounds with V-ATPase pH | S. cerevisiae pHLuorin cytosolic pH, V-ATPase proton transport | response, % at 10 µM | 980 tested, 2% active; in the data active = response above about 24%;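 note: plate controls were vehicle wells for no effect and positive control wells for full effect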
An asterisk follows results filed as active; · = no result shown. Rows were chosen to be rich in hits. Some 1.6% of all compounds tested hit in one or more screens of this group.

SMILES | V-ATPase pH | NPR1 activator | Rev-erbA mod | PG9 binder | NPR2 activator | VATPase regulator
Cc1ccc(C(=O)CCC(=O)N2CCN(c3ccccc3O)CC2)cc1 | 11* | -1 | 1 | 1 | 0 | -3
Cc1ccc(S(=O)(=O)N2CCN(C(=O)COC(=O)c3cccnc3Cl)CC2)c(C)c1 | 13* | 2 | -4 | 1 | -2 | 0
Cc1c(C(=O)O)sc(=S)n1-c1ccc(Cl)cc1 | 2 | 10 | 2 | -1 | 3 | 0
COC(=O)[C@]12C[C@H](CC(=O)NCc3ccc(C)o3)C(=O)N(CCc3ccc(OC)c(OC)c3)C1=C[C@H](COCc1ccccc1)O[C@@H]2C | · | 3 | -5 | · | 2 | ·
O=C(CSc1nnnn1-c1ccccc1)Nc1nsc(-c2ccccc2)n1 | 2 | 5 | 8 | 1 | -2 | ·
O=C1NC(=S)S/C1=C\c1coc2ccccc2c1=O | 52* | 0 | -1 | -3 | -4 | 0
COCOCCn1cc(CN2CCS(=O)(=O)N(Cc3ccc(-c4ccc(OC)nc4)cc3)C(C)C2=O)nn1 (stereo unspecified) | 7.8* | 3 | -4 | 1 | 1 | -2
O=C(Nc1cccnc1N1CCOCC1)c1cc2ccccc2oc1=O | -4 | 1 | -3 | -2 | 4 | ·
CC1CCCCC1NC(=O)Cn1nnc2ccccc2c1=O (stereo unspecified) | 18* | 0 | 1 | 1 | 0 | -3
COCCn1c(=O)[nH]c2cc(C(=O)N3CCN(c4ccccc4OC)CC3)ccc2c1=O | 10* | -5 | -1 | -2 | -2 | 0
CN(CCC1CCOCC1)Cc1nc(Cc2ccccc2F)no1 | 11* | -1 | 2 | -2 | 0 | -3
O=C(Nc1ccc(F)cc1Cl)c1ccc2c(=O)n3c(nc2c1)CCC3 | 11* | 2 | -1 | -2 | -1 | 0
CC1(C)CC2(CCCN(C(=S)Nc3ccccc3)C2)CCO1 (stereo unspecified) | -2 | 3 | -1 | 0 | 0 | ·
Fc1cccc(Cl)c1CNn1cn[nH]c1=S | 11* | 2 | 3 | -1 | 5 | 4
CCOCCCn1c(SCC(=O)Nc2ccccc2)nc2ccccc2c1=O | -2 | -2 | 1 | 0 | -4 | ·
COC(=O)c1ccc(-n2c(C)cc(C(=O)CSc3cccc[n+]3[O-])c2C)cc1 | 12* | 2 | 1 | -1 | -2 | 0
N/C(=N\OC(=O)Cc1ccccc1[N+](=O)[O-])c1cccc(Br)c1 | 13* | 3 | -6 | 0 | 1 | -3
O=C(O)C(O)[C@H](O)[C@H](O)[C@H](O)[C@H](O)CO (stereo partly specified) | · | · | 8 | · | · | ·
COc1ccc(CN2CCC(CNC(=O)Nc3ccc(Cl)cc3)CC2)cc1 | · | -6 | -1 | · | -11 | ·
O=C(Nc1ccc(Cl)c(Cl)c1)c1cccc2c1-c1ccccc1C2=O | · | -1 | -6 | · | -1 | ·
C[C@@H]1CCN(C2CC2)S(=O)(=O)c2ccc(N3CC[C@@H](N(C)C)C3)cc2O1 | · | 1 | -6 | · | 2 | ·
COc1cccc(NC(=O)NC2CCCCN(Cc3ccc(C)cc3)C2=O)c1 (stereo unspecified) | · | 2 | 4 | · | -2 | ·
O=c1[nH]c(CN2CCN(c3ccccc3O)CC2)nc2ccccc12 | 14* | -1 | -3 | 0 | -6 | 0
CCN(CC(=O)Nc1ccc(NC(C)=O)cc1)C(=O)c1cc(C)on1 | 10* | -2 | -6 | -3 | -2 | 1
CCCNC(=O)COC(=O)CCC(=O)c1ccc(F)cc1 | -8 | -1 | -2 | 2 | 4 | -1
SMILES | V-ATPase pH | NPR1 activator | Rev-erbA mod | PG9 binder | NPR2 activator | VATPase regulator
Cc1csc(SCC(=O)NC2CCC(C)CC2)n1 (stereo unspecified) | 7.5* | 1 | -1 | 0 | 3 | -6
CCc1ccc(Cn2nnc(C(=O)Nc3ccc(OC)cc3OC)c2N)cc1 | 12* | -1 | -1 | -1 | -2 | 4
OCCN(CCO)Cc1csc2ccccc12 | 12* | 3 | -5 | -1 | -1 | 0
Cc1cc2cc(CNC(=O)c3cccc([N+](=O)[O-])c3)ccc2n1C | 0 | 4 | 3 | 3 | 4 | ·
C[C@@H]1OCN(C)[C@H]2C[C@H]3c4[nH]c5cccc(-c6cccc(F)c6)c5c4CCN3C(=O)[C@@H]12 | · | -3 | 1 | · | -3 | ·
c1nc(NCCN2CCOCC2)c2sc3nc(N4CCOCC4)c4c(c3c2n1)CCC4 | -2 | 14 | 1 | 1 | 10 | ·
O=C(CCCCCn1c(=S)[nH]c2ccc(Br)cc2c1=O)NCC1CCCO1 (stereo unspecified) | -2 | 1 | 3 | 6 | -7 | ·
CCc1nn(C(C)C(=O)N(C)Cc2ccccc2)c(=O)c2cc3occc3n12 (stereo unspecified) | 12* | -2 | 7 | -1 | -3 | -1
CN(CC(=O)NC1CCCCC1)S(=O)(=O)c1ccc(Cl)cc1 | 11* | 6 | -4 | -1 | 1 | 1
CN(CC(=O)Nc1ccc(F)cc1[N+](=O)[O-])Cc1ccccc1 | 7.9* | 2 | 3 | 1 | 1 | 0
CCOc1ccc(N=C(C)Nc2ccc(OCC)cc2)cc1 | · | · | -3 | · | · | ·
CCN(CC)C(=O)CC[C@H]1CC[C@]2(CCCN(Cc3cccnc3)C2)O1 | · | 4 | 1 | · | -1 | ·
O=S1(=O)c2ccc(Br)cc2OC[C@@H](Cc2ccccc2)N1Cc1cn(CC2CCCCC2)nn1 | · | -1 | -1 | · | 8 | ·
NS(=O)(=O)c1ccc(NC(=O)CSc2nc3ccccc3c(=O)n2-c2ccc(Br)cc2)cc1 | · | -1 | 12 | · | 0 | ·
CCN1Cc2nnn(Cc3ccc(C)cc3)c2-c2ccccc2S1(=O)=O | · | 2 | 6 | · | 8 | ·
COc1ccc(OC)c(/C=N/n2c(C)nc3ccccc3c2=O)c1 | 0 | -1 | 1 | 0 | -1 | ·
CC[C@@]1(O)C(=O)OCc2c1cc1n(c2=O)Cc2c-1nc1cc(F)c(C)c3c1c2[C@@H](N)CC3 | · | · | -3 | · | · | ·
COC/C=C/C1=CC2=CC(=O)C(C)(OC(=O)c3cnc4ccccc4n3)C(=O)C2=CN1C1CC1 (stereo unspecified) | 12* | 2 | 1 | 1 | 5 | -3
O=C(CCC(=O)c1ccc(F)cc1)Nc1cc(Cl)cc(Cl)c1 | -1 | 3 | 4 | -2 | -20 | 1
O=C(CSc1nc(=O)n(CCCN2CCOCC2)c2c1CCCC2)Nc1ccc(F)cc1F | 6.0* | -3 | -3 | 0 | 1 | -1
CCC(C(=O)c1ccc(O)cc1)c1ccccc1 (stereo unspecified) | 1 | 4 | -5 | 1 | 4 | ·
O=C(NCCC1=CCCCC1)C1CCCN(S(=O)(=O)c2cccc3cccnc23)C1 (stereo unspecified) | 7.3* | -2 | -8 | 0 | 0 | 0
